Inconclusive results are not listed. Calls of active or inactive are those of the source. Calls follow the shape of the dose curve; as a rule, active = well fitted inhibition curve with a large enough effect; inconclusive = small, poorly fitted or top-dose-only effect; inactive = flat fitted curve, though single readings scatter.
Biological target: Luciferin 4-monooxygenase (Photinus pyralis) (UniProt P08659)
Experiment: qHTS screen for small molecules that inhibit ELG1-dependent DNA repair: SAR in Biochemical Luciferin Assay
From the text: Cancer cells divide rapidly compared to normal cells in the body. During cell division, cancer cells need to duplicate their genome by DNA replication. The failure of genome duplication leads to cancer cells' death. Therefore, inhibitors of DNA replication could specifically kill cancer cells. Based on this concept, many chemotherapeutic agents were developed and have been used to treat cancer patients. However, there are a limited number of agents available in the clinical setting, and some of those that do exist have low efficacy and severe side effects. Therefore, if we can find the compounds that effectively block DNA replication either by directly damaging DNA or by inhibiting other cellular mechanisms, the options for cancer treatment will be broadened. With this in mind, we developed a quantitative high-throughput ELG1-luciferase reporter gene assay. Small molecules that specifically block ELG1 function in response to DNA damage can be identified by monitoring the suppression of luciferase activity. Since ELG1 defines a pathway for repairing DNA damage, agents blocking ELG1 function can be used to sensitize cancer cells to chemotherapeutic agents whose mechanism of action involves the induction of DNA damage. This counter assay is a luciferase assay, that following treatment with putative ELG1 antagonists, aims to eliminate luciferase enhancers/inhibitors. NIH Molecular Libraries Probe Production Network [MLPCN] NIH Chemical Genomics Center [NCGC] MLPCN Grant: R03 MH092164 Assay Provider: Kyungjae Myung, NHGRI, NIH
3 uL of substrate reagent will be pipetted into each well in 1536-well white, solid-bottom plates using a FRD dispenser, followed by addition of 23 nL of DMSO or compounds by pintool. After compound addition, 1 µL of luciferase will be added into the wells. The plates will be read in a ViewLux CCD-based plate reader.

| Compound | outcome |
| --- | --- |
| COc1cc2c(cc1OC)C1C(=O)c3c(cc4c(c3O)C=CC(C)(C)O4)OC1CO2 (centres undefined) | inactive |
| CCCCCCCCCCCCCC(=O)O[C@@H]1[C@@H](C)[C@@]2(O)[C@H](C=C(CO)C[C@]3(O)C(=O)C(C)=C[C@@H]23)[C@@H]2C(C)(C)C12OC(C)=O (some centres undefined) | inactive |
| C[C@@H]1C[C@H]2CC[C@H](O2)[C@H](C)C(=O)O[C@@H](C)C[C@@H]2CC[C@@H](O2)[C@@H](C)C(=O)O[C@H](C)C[C@H]2CC[C@H](O2)[C@H](C)C(=O)O[C@@H](C)C[C@@H]2CC[C@@H](O2)[C@@H](C)C(=O)O1 | inactive |
| CCCCCC1C(=O)O[C@H](C)[C@@H](NC(=O)c2cccc(NC=O)c2O)C(=O)OC(C)C1OC(=O)CC(C)C (some centres undefined) | inactive |
| COC[C@H]([C@@H](O)[C@@H](O)C(=O)NCC[C@@H](C)c1nc(/C=C/C[C@H]2OC3(C[C@H](O)[C@H]2C)OC([C@@H](C[C@@H](O)[C@@H](C)[C@@H](O)[C@@H](C)/C=C(C)/C(C)=C/C=C/C(C)=C\C#N)OC)[C@@H](OP(=O)(O)O)C3(C)C)co1)N(C)C (some centres undefined) | inactive |
| COc1cc2c(cc1OC)[C@@H]1C(=O)c3ccc4c(c3OC1CO2)CC(C(C)C)O4 (some centres undefined) | inactive |
| CO/C1=C\C(C)=C\[C@@H](C)[C@@H](O)[C@H](C)C/C(C)=C/C=C/[C@H](OC)[C@H]([C@@H](C)[C@@H](O)[C@H](C)[C@H]2C[C@@H](O)[C@H](C)[C@@H](C(C)C)O2)OC1=O | inactive |
| C[C@@H]1C[C@@H]2[C@H]([C@H]3C=C(COC(=O)c4ccccc4)[C@@H](O)[C@]4(O)[C@@H](O)C(OC(=O)c5ccccc5)=C[C@@]14C3=O)C2(C)C | inactive |
| CN[C@@H]1C[C@@]2(C)O[C@@H]([C@@H]1OC)n1c3ccccc3c3c4c(c5c6ccccc6n2c5c31)C(=O)NC4 | inactive |

— PubChem BioAssay AID686933 (National Center for Advancing Translational Sciences (NCATS), 2013)
